PubChem BioAssay
Active and inactive are the calls of the source. No rule for the calls is given here.

Test: inhibition of Brca1/Bard1 split-luciferase complementation, confirmation, counter-screen for Mdm2/MdmX interaction inhibitor project, luminescence, single concentration (AID 504668)
Details: Brca1/Bard1 bimolecular luciferase complementation counterscreen, at 8 µM, active compounds read high

Row | Compound | inhibition
1 | CCC(=O)Nc1cccc(C(=O)/C=C/c2ccccc2)c1 | 34.4% (active)
2 | CCc1ccc(NC(=O)[C@H](Cc2c[nH]c3ccccc23)NC(=O)[C@@H]2Cc3ccccc3CN2)cc1 | 24.1% (active)
3 | O=C(NC(Cc1c[nH]c2ccccc12)C(=O)Nc1ccc(F)c([N+](=O)[O-])c1)c1cccs1 (centres undefined) | 24.8% (active)
4 | Cc1ccc2nc(-c3ccccn3)c(Nc3ccccc3C)n2c1 | 35.8% (active)
5 | Cc1cc(SCC(=O)N/N=C/c2ccc(O)cc2O)nc2ccccc12 | 32.4% (active)
6 | CCOC(=O)c1cnc(-n2nc(C)cc2C)nc1NNc1nc(-c2ccccc2)cc(-c2ccccc2)n1 | 25% (active)
7 | Brc1cc(Br)c2ncnc(N3CCCCC3)c2c1 | 27.7% (active)
8 | CC(C)(C)c1ccc(OCC(=O)N/N=C/c2cc(Br)ccc2OC(=O)c2ccco2)cc1 | 27% (active)
9 | CCOC(=O)c1c(-c2ccccc2)oc2ccc(OCC(O)CNCCN(C)C)cc12 (centres undefined) | 35.1% (active)
10 | Cc1ccc(S(=O)(=O)Nc2cc(-c3nn(C)c(=O)c4ccccc34)ccc2N2CCOCC2)cc1 | 29.6% (active)
11 | CCOc1cc(CNCCO)cc(Br)c1OCc1ccc(Cl)cc1Cl | 25.5% (active)
12 | COc1ccc(OC)c2[nH]c(C(=O)N/N=C/c3ccccc3O)cc12 | 32.5% (active)
13 | O=C(C[C@H]1C[C@H](C(=O)N2CCCCC2)[C@@]2(CCc3ccccc3)c3[nH]c4ccc(Cl)cc4c3CCN2C1=O)NCc1cccc(C(F)(F)F)c1 | 34% (active)
14 | COc1cccc(/C=N/NC(=O)c2cc(-c3cccn3C)n[nH]2)c1O | 32.4% (active)
